Bioassay records from PubChem.
The list is not random: actives were taken first. Their share in the collection is about 2.6%.
PME-1 primary: PME-1 (human) inhibition | recombinant PME-1, FP-Rh probe fluorescence polarization | inhibition, % at 5.9 µM | 0.53% of 320,000 active;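 active = inhibition above the campaign mean of all compounds plus 3 SD, cut at about 26% in these data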;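 also: competitive labeling of PME-1 active site by serine hydrolase directed probe; inhibitors block probe labeling so polarization falls and inhibition rises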
Target sequence (Q9Y570 whole entry, looked up): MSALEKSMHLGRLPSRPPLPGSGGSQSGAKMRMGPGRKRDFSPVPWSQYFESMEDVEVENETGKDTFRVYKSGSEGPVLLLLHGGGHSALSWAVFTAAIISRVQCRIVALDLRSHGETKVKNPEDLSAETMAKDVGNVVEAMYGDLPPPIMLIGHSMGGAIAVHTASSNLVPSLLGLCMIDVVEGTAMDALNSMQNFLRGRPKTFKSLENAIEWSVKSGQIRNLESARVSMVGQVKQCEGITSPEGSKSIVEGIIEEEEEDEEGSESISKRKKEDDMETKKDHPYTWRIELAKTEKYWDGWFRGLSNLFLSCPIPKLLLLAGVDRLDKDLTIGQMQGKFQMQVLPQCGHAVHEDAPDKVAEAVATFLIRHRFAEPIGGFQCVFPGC
PAD4 FP inh: inhibitors of human PAD4; Q9UM07; recombinant PAD4, RCA probe fluorescence polarization; inhibition, % at 6.36 µM; 0.41% of 330,000 active; AID 485272;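 active = percent inhibition above a cutoff equal to the mean of all tested compounds plus 3 SD, cut at about 15% in these data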
Fam108B inh: counter-screen for RBBP9 inhibitors: inhibitors of mouse Fam108B; recombinant Fam108B, FP-Rh probe fluorescence polarization; inhibition, % at 9.51 µM; 0.33% of 300,000 active; AID 1947;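 active = inhibition above the screen mean inhibition plus 3 SD, computed separately per campaign, cut at about 18% in these data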;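 also: inhibitors lower polarization as less probe binds the enzyme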
TCR CD3 inh: human TCR-CD3 binding inhibition; TAMRA-labeled TCR probe fluorescence, biochemical; inhibition, % at 9.4 µM; 0.37% of 360,000 active; AID 651800; in the data active = inhibition above about 19%;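 also: recombinant mutant TCR 2C K166C tagged with TAMRA read by polarization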
SIAE primary: human SIAE inhibition, primary screen. 0.69% of 370,000 active. SIAE FP-Rh probe binding, fluorescence polarization. inhibition, % at 9.66 µM;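 active = inhibition above a cutoff: mean of compounds within the control limits plus 3 SD of those, cut at about 17% in these data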
PRMT1 inh: blocks human protein arginine methyltransferase 1; Q99873; recombinant PRMT1, activity-based probe fluorescence polarization; inhibition, % at 2.79 µM; 1.3% of 370,000 active;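 active = inhibition above about 21% made by adding two undisclosed values, limit read from the data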
Target sequence (Q99873 whole entry, looked up): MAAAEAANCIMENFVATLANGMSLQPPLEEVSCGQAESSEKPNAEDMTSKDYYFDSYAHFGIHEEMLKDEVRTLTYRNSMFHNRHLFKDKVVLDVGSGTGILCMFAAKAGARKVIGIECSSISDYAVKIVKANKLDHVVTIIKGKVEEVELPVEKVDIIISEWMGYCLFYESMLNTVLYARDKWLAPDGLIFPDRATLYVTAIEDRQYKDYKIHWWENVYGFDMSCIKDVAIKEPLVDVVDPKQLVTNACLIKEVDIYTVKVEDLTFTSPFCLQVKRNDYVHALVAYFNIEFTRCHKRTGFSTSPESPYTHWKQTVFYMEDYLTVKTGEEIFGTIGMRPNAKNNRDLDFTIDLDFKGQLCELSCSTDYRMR
PAD4 confirm: PAD4 (human) inhibition, confirmed | 28% of 1,200 active | shares compounds with PAD4 FP inh | recombinant PAD4, RCA probe fluorescence polarization | inhibition, % at 6.36 µM;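 active = mean inhibition across replicates above the hit cutoff set by the earlier primary screen, cut at about 15% in these data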;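 also: inhibitors block active-site labeling by the probe so polarization falls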
Large screens that a line does not name were inactive (follow-up assays come after a bar, where shown).

CC(C)CN(CC(C)C)C(=O)c1cn(C(C)c2ccccc2)nn1 (stereo not given)	none (no result: PME-1 primary, PAD4 FP inh, Fam108B inh, TCR CD3 inh)
CCC1C(=O)N=C(SCC(=O)Nc2ccc(C(=O)OC)cc2)NC1=O (stereo not given)	PAD4 FP inh 16 | PAD4 confirm 21
Cc1ccc(NC(=O)CCNS(=O)(=O)c2ccc3[nH]c(=O)oc3c2)cc1F	PAD4 FP inh 21 | PAD4 confirm inactive
CCn1cc(/C=C/c2cc[n+](C)cc2)c2ccccc21	none
N#CC(C#N)=C1C=C2C=C(N3CCCCC3)CCC2CC1 (stereo not given)	PAD4 FP inh 49 (no result: TCR CD3 inh, SIAE primary, PRMT1 inh) | PAD4 confirm 21
O=S(=O)(Nc1ccc(O)c2ccccc12)c1cccs1	PAD4 FP inh 21 | PAD4 confirm inactive
c1ccc(C2=NNC(=NC3CC3)SC2)cc1	PAD4 FP inh 22, PRMT1 inh 65 | PAD4 confirm inactive
O=C(O)CC1S/C(=N/N=C/c2ccc(-c3ccccc3[N+](=O)[O-])o2)NC1=O (stereo not given)	PAD4 FP inh 20 | PAD4 confirm inactive
CC(C)CNC(=O)C1Nc2ccc(C(F)(F)F)cc2C2C=CCC12 (stereo not given)	none
Fc1ccc(C2CC(c3ccco3)=Nc3ccccc3S2)cc1 (stereo not given)	PAD4 FP inh 15, PRMT1 inh 71 | PAD4 confirm inactive
CC(=O)n1cc(N(C(=O)CCl)c2ccc(Cl)cc2)c2ccccc21	PAD4 FP inh 20 (no result: TCR CD3 inh, SIAE primary, PRMT1 inh) | PAD4 confirm 51
COc1ccc(/C=C/C(=O)OCC(=O)c2c(N)n(C)c(=O)n(C)c2=O)c(OC)c1	PAD4 FP inh 19 | PAD4 confirm inactive
COc1ccc(-n2c(C)cc(/C=N/Nc3nnc(C)n3N)c2C)cc1	PAD4 FP inh 36 | PAD4 confirm inactive
CC[C@@]1(c2ccc(C)cc2)C(=O)N(C(=O)OC(C)C)N1C(=O)OC(C)C	none (no result: PME-1 primary, PAD4 FP inh, Fam108B inh, TCR CD3 inh)
O=[N+]([O-])c1cc(Br)c(Nc2ccccc2)c([N+](=O)[O-])c1	PAD4 FP inh 18 | PAD4 confirm 20
CCOC(=O)[C@]12CCCCC/C=C\1N(Cc1ccc(OC)cc1)C(=O)[C@H]2CC(=O)NCc1ccccc1	none (no result: PME-1 primary, PAD4 FP inh, Fam108B inh, TCR CD3 inh)
Cc1cccc(C(=O)O/N=C(\N)Cc2cccc3ccccc23)c1	PAD4 FP inh 34 (no result: TCR CD3 inh, SIAE primary, PRMT1 inh) | PAD4 confirm inactive
Cc1nnc(N/N=C/c2ccco2)n1N	PAD4 FP inh 23 | PAD4 confirm inactive
NC(=S)N/N=C/c1ccc(-c2ccccc2)o1	none
O=C1c2ccc3c4c(ccc(c24)C(=O)N1c1cccc(O)c1)C(=O)N(c1cccc(O)c1)C3=O	PAD4 FP inh 18 | PAD4 confirm 38
O=C(O)CN1C(=O)/C(=C\c2cc(Br)ccc2OCc2ccccc2Cl)SC1=S	none
O=Cc1ccccc1-n1cccn1	none
COCC(C)NC(C(=O)Nc1cccc(C(C)=O)c1)c1ccccc1 (stereo not given)	none
CC(C)n1nnnc1C1(C)Cn2nccc2C(=O)N1Cc1cccc(C(F)(F)F)c1 (stereo not given)	none (no result: PME-1 primary, PAD4 FP inh, Fam108B inh, TCR CD3 inh)
Cc1nnc(NC(=O)C2CC(=O)N(c3ccc4c(c3)OCCO4)C2)s1 (stereo not given)	none (no result: Fam108B inh)
O=C(Nc1nc(=O)c2ccccc2s1)c1ccccc1	PAD4 FP inh 24, PRMT1 inh 75 | PAD4 confirm inactive
COc1cccc(/C=N/Nc2nnc(C)n2N)c1O	PAD4 FP inh 39 | PAD4 confirm inactive
COC(=O)[C@]12C[C@H](CC(=O)NCC3CCCCC3)C(=O)N(CCc3ccc(OC)c(OC)c3)C1=C[C@H](COCc1ccccc1)O[C@@H]2C	none (no result: PME-1 primary, PAD4 FP inh, Fam108B inh, TCR CD3 inh)
Cc1cc(C2=NNC(=NC3CC3)SC2)c(C)n1-c1ccccc1	none (no result: PME-1 primary, PAD4 FP inh, Fam108B inh)
COC(=O)c1cc(NC(=O)CSC2=NCCS2)cc(C(=O)OC)c1	PAD4 FP inh 18 | PAD4 confirm 15
Cc1ccc(C(=O)Nc2nc3ccccc3c(=O)s2)cc1	PAD4 FP inh 15, PRMT1 inh 59 | PAD4 confirm inactive
CCCCN(C)C1=CC2=CC(=C(C#N)C#N)CCC2CC1 (stereo not given)	PME-1 primary 42, PAD4 FP inh 46 | PAD4 confirm 21
COc1ccccc1C1c2ccc3ccccc3c2Oc2ncn(CCN(C)C)c(=N)c21 (stereo not given)	PAD4 FP inh 19 | PAD4 confirm inactive
Nc1c(C(=O)Nc2ccccc2)sc2nc3c(c(-c4ccco4)c12)CCC3	none
O=C1CSC(c2ccccc2O)N1Cc1ccccc1 (stereo not given)	PAD4 FP inh 41 | PAD4 confirm inactive
c1ccc(-n2c(SCc3cccc4ccccc34)nnc2-c2ccncc2)cc1	none (no result: PME-1 primary, PAD4 FP inh, Fam108B inh, TCR CD3 inh)
O=C(CNC1C(=O)Nc2ccccc21)Sc1ccccc1 (stereo not given)	none
CC(/C=N/NC(=O)CSc1nnc(SCc2ccc(C)cc2)s1)=C\c1ccco1	none (no result: PME-1 primary, PAD4 FP inh, Fam108B inh, TCR CD3 inh)
O=C(NCCNC(=O)c1ccccc1O)c1ccccc1O	none
CC(=O)N(c1ccc2oc(=O)sc2c1)S(=O)(=O)c1cccc2cccnc12	PAD4 FP inh 33, PRMT1 inh 91 | PAD4 confirm 22
CCOc1ccc(NC(=O)CSc2nncc(=O)n2N)cc1	PAD4 FP inh 15, PRMT1 inh 34 | PAD4 confirm inactive
CN(C)CC(c1ccc(O)cc1)C1(O)CCCCC1 (stereo not given)	none (no result: PME-1 primary, PAD4 FP inh, Fam108B inh, TCR CD3 inh)
COc1ccccc1NC(=O)C1CCN(S(=O)(=O)c2cccs2)CC1	PAD4 FP inh 18 (no result: Fam108B inh) | PAD4 confirm inactive
COC(=O)[C@@H]1[C@H]2C[C@H]3c4[nH]c5ccccc5c4CCN3C[C@@H]2CC[C@@H]1O	none
O=C(Oc1ccc(-c2cnc3ccccc3n2)cc1)c1cc([N+](=O)[O-])ccc1Cl	none
COC(=O)c1ccc(NC(=O)CSC2=NCCN2)cc1	PAD4 FP inh 18, PRMT1 inh 63 | PAD4 confirm 30
Cc1nnc(N2C(=O)C(O)=C(C(=O)c3ccco3)C2c2cccc3ccccc23)s1 (stereo not given)	none
CCOc1ccc(NC(=O)CN(C)C(=O)CN2C(=O)C3CCCCC3C2=O)cc1OCC (stereo not given)	none (no result: Fam108B inh)
COC(=O)[C@]12C[C@H](CC(=O)N3CCSCC3)C(=O)N(Cc3ccccc3)C1=C[C@H](COCc1ccccc1)O[C@@H]2C	none (no result: PME-1 primary, PAD4 FP inh, Fam108B inh, TCR CD3 inh)
Cc1nnc(N/N=C/c2cccc(C(F)(F)F)c2)n1N	PAD4 FP inh 35 | PAD4 confirm inactive
O=S1(=O)c2c(cccc2N2CCSCC2)Oc2ccccc2CN1Cc1cn(Cc2cccc(F)c2)nn1	none (no result: PME-1 primary, PAD4 FP inh, Fam108B inh, TCR CD3 inh)
O=C(N/N=C/c1cn(-c2cccs2)nc1-c1ccccc1)c1ccccc1O	PAD4 FP inh 27 | PAD4 confirm inactive
C[C@@H]1[C@@H](O)C[C@@]2(C[C@H](O)c3ccccc3O2)O[C@H]1c1ccccc1	none (no result: PME-1 primary, PAD4 FP inh, Fam108B inh, TCR CD3 inh)
O=C(NC(c1ccc(Cl)cc1)c1cc(Cl)c2cccnc2c1O)c1cccnc1 (stereo not given)	none
